# According to PubChem BioAssay (Tox21):
# Inconclusive results are not listed. Activity calls are given as the source filed them. Calls follow the shape of the full dose curve.
# Experiment: p53 small molecule agonists, cell-based qHTS assay with rat liver microsomes (AID 1963578)
# Conditions: HCT-116 p53RE-bla, beta-lactamase ratio, 16 h; series mostly up to 66 µM; activation: at the top concentration
# Description: U.S. Tox21 Program National Center for Advancing Translational Sciences [NCATS] Division of Preclinical Innovation [DPI] U.S. Environmental Protection Agency [EPA] National Institutes of Environmental Health Sciences [NIEHS] National Toxicology Program [NTP] U.S. Food and Drug Administration [FDA] Tox21 Assay Overview: p53, a tumor suppressor protein, is activated following cellular insult, including DNA damage and other cellular stresses. The activation of p53 regulates cell fate by inducing DNA repair, cell cycle arrest, apoptosis, or cellular senescence. The activation of p53, therefore, is a good indicator of DNA damage and other cellular stresses. […] The activation of the reporter gene under culture conditions can be detected by fluorescence intensity. This cell line was used to screen the Tox21 10K compound library in the condition of presence of rat liver microsomes and to identify agonists that activate the p53 signaling pathway after in vitro metabolic activation (Ooka et al., Archive of Toxicology 96:1975-1987, 2022).
# Tox21 Assay Protocol Summary: The p53RE-bla cells were dispensed at 4,000cells/3ul/well in 1536-well black-clear bottom plates. After the assay plates were incubated at 37 C, 5% CO2 incubator for 5 hours, 23 nL of compounds dissolved in DMSO, positive controls or DMSO only was transferred to the assay plate. Following compound addition, 3 uL of rat liver microsomes (Molecular Toxicology, Boone, NC) at final concentration of 0.5 mg/mL and 1uL of Beta-Nicotinamide adenine dinucleotide 2-phosphate (NADPH) at final concentration of 0.5 mg/mL were transferred to the assay plate. The plates were incubated at 37 C for 16 hours. 1 uL of LiveBLAzer detection mixture was added to each well and the plates were incubated at room temperature in the dark for 2 h.
# % is scaled to controls: 0 for no effect and ±100 for the full control effect.
SMILES,activation,Potency
c1cncc([C@@H]2CCCCN2)c1,0.143% (inactive),–
CCC(CC)(CNC(=O)CCCO)c1cccc(OC)c1,-0.906% [at 30.3 µM] (inactive),–
ClC=C(Cl)Cl,-3.82% (inactive),–
O=C(OC1CCCCC1)c1ccccc1C(=O)OC1CCCCC1,-2.04% (inactive),–
CC1(C)C(C(=O)OC(C#N)c2cccc(Oc3ccccc3)c2)C1(C)C (stereo not given),–,inactive
COc1cccc(C(=O)CCN[C@@H](C)[C@H](O)c2ccccc2)c1,8.87% [at 30.3 µM] (inactive),–
CSC1=N[C@@](C)(c2ccccc2)C(=O)N1Nc1ccccc1,0.805% (inactive),–
CC(C)(Cl)[N+](=O)[O-],-0.225% (inactive),–
ClCC(Cl)Cl,-3.47% (inactive),–
CC1CCCCC1NC(=O)Nc1ccccc1 (stereo not given),6.56% (inactive),–
Oc1cc(Cl)c(Cl)c(Cl)c1Cl,-2.54% (inactive),–
O=[N+]([O-])c1ccc(Cl)c(Cl)c1Cl,4.73% (inactive),–
CC(C)COP(=O)(OCC(C)C)OCC(C)C,0.3% (inactive),–
COc1cc(CC#N)cc(OC)c1OC,0.0981% [at 30.3 µM] (inactive),–
O=C(CCl)C(Cl)Cl,-8.39% (inactive),–
CC(C)[C@H](C(=O)OC(C#N)c1cccc(Oc2ccccc2)c1)c1ccc(OC(F)F)cc1 (stereo not given in full),10.8% (inactive),–
NC(=O)C(Cl)Cl,-0.317% (inactive),–
CN1C[C@@H](NS(=O)(=O)N(C)C)C[C@@H]2c3cccc4c3c(cn4C)C[C@H]21,-0.467% [at 30.3 µM] (inactive),–
O=C(Nc1ccc2[nH]ccc2c1)c1cc2cc(F)ccc2n1Cc1cccc(F)c1,13.2% (inactive),–
CC(C)NCC(O)c1ccc(N)c(C#N)c1 (stereo not given),1.07% [at 30.3 µM] (inactive),–

SMILES,activation,Potency
C=CCOC(C)=O,0.21% (inactive),–
CSCCCN=C=S,-3.17% (inactive),–
CCS(=O)(=O)c1cccnc1S(=O)(=O)NC(=O)Nc1nc(OC)cc(OC)n1,0.174% (inactive),–
O=[N+]([O-])c1ccccc1CCl,2.18% (inactive),–
C[N+]1(C)[C@@H]2CC[C@H]1CC(OC(=O)C(CO)c1ccccc1)C2 (stereo not given in full),-1.37% [at 30.3 µM] (inactive),–
Cc1cccc(Cc2cnc[nH]2)c1C,0.829% [at 30.3 µM] (inactive),–
C[C@H]1[C@H](c2ccc(Cl)cc2)SC(=O)N1C(=O)NC1CCCCC1,4.48% (inactive),–
CC(C)C(=O)Cl,-3.4% (inactive),–
C[C@@H]1CC[C@@]2(OC1)O[C@H]1[C@@H](O)[C@H]3[C@@H]4CC[C@H]5C[C@@H](O[C@@H]6O[C@H](CO)[C@H](O[C@@H]7O[C@H](CO)[C@@H](O)[C@H](O[C@@H]8OC[C@@H](O)[C@H](O)[C@H]8O)[C@H]7O[C@@H]7O[C@H](CO)[C@@H](O)[C@H](O[C@@H]8O[C@H](CO)[C@@H](O)[C@H](O)[C@H]8O)[C@H]7O)[C@H](O)[C@H]6O)[C@H](O)C[C@]5(C)[C@H]4CC[C@]3(C)[C@H]1[C@@H]2C,-0.753% (inactive),–
S=C=Nc1cccc2ccccc12,-2.19% (inactive),–
CCCCc1ccc(O)cc1,-6.03% (inactive),–
N=C(N)[Se],1.07% (inactive),–
CC1(C)CN=C(NN=C(/C=C/c2ccc(C(F)(F)F)cc2)/C=C/c2ccc(C(F)(F)F)cc2)NC1,0.0612% (inactive),–
N#Cc1c[nH]cc1-c1cccc2c1OC(F)(F)O2,-3.24% (inactive),–
CS(=O)(=O)c1ccc(C(=O)C2C(=O)CCCC2=O)c([N+](=O)[O-])c1,0.0982% (inactive),–
O=C1CN2CCOC2(c2ccccc2Cl)c2cc(Cl)ccc2N1 (stereo not given),-1.06% [at 30.3 µM] (inactive),–
c1ccc2c(c1)Sc1ccccc1N2CC1CN2CCC1CC2 (stereo not given),-0.141% [at 30.3 µM] (inactive),–
O=C(CCl)NCO,0.196% (inactive),–
CCN(CC)c1c([N+](=O)[O-])cc(C(F)(F)F)c(N)c1[N+](=O)[O-],-2.65% (inactive),–
CCS(=O)(=O)C(C)(C)S(=O)(=O)CC,-0.793% [at 30.3 µM] (inactive),–
